KCNQ2 enhance: enhances the rat KCNQ2 potassium channel | actives 0.54% (n = 310,000) | B-score at 10 µM | CHO-K1 KCNQ2, FluxOR thallium flux fluorescence; stronger effect = higher value;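 active = fluorescence ratio B-score at least 3 SD of library B-scores, with initial fluorescence B-score within 3 of them, cut at about 5.3 in these data; same plate scores as AID 2156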;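 also: B-score of peak minus minimum over baseline fluorescence ratio after K+ and Tl+ stimulus; positive B-score means potentiation of KCNQ2 with more thallium influx and brighter signal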
KCNQ2 inh: blocks the rat KCNQ2 potassium channel; O88943; CHO-K1 KCNQ2, FluxOR thallium flux, 20 min; stronger effect = lower value; B-score at 10 µM; actives 1.1% (n = 310,000); AID 2156;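 active = fluorescence ratio B-score at most minus 3 library SDs, with starting brightness B-score within 2 library SDs, cut at about -5.5 in these data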
Kir21 conf inh: confirmation of mouse Kir2.1 potassium channel inhibitors. Tl flux remaining, % of negative control (stronger effect = lower value), % at 10 µM. Kir2.1-expressing cells, FluxOR thallium flux fluorescence; stronger effect = lower value. actives 41% (n = 2,300). shares compounds with KCNQ2 enhance;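 active = Primary-screen hit whose thallium flux fell at least 3 control SD below untreated wells in both duplicates, with normal baseline fluorescence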
HEK293 ctr: counter-screen for Kir2.1 inhibitors: effect in parental HEK293 cells. actives 19% (n = 2,300). shares compounds with KCNQ2 enhance. FluxOR signal as % of negative control (100 = no effect), % at 10 µM. FluxOR thallium flux fluorescence; 0% = unstimulated blank wells;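 active = dye signal at least 3 control SD above or below untreated wells in both duplicates, raw fluorescence within 3, either direction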;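 also: percent is based on the flux ratio of peak minus minimum fluorescence over baseline F0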
CHO-K1 ctr: counter-screen for KCNQ2 potentiators: effect in parental CHO-K1 cells; shares compounds with KCNQ2 enhance; FluxOR thallium flux fluorescence; zero = vehicle mean+3SD, 100% = vehicle-minus-blank window; activity increase over 3SD of controls, % at 10 µM; actives 43% (n = 1,200); AID 2282;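 active = signal rise of at least 3 SD above the untreated control mean, in both duplicate wells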;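 also: counter screen of KCNQ2 potentiator hits so any rise reflects channel-independent effects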
KCNQ1 sel pot: tests whether KCNQ2 potentiators also act on human KCNQ1. CHO KCNQ1 stable, FluxOR thallium flux fluorescence; beyond 3SD, as % of vehicle-control signal. activation over 3SD threshold, % at 10 µM. shares compounds with KCNQ2 enhance. actives 28% (n = 1,200). AID 2283;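 active = fluorescence ratio rise of at least 3 SD of vehicle wells above their mean, in both replicate wells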
KCNQ2 pot confirm: rat KCNQ2 channel potentiator confirmation. shares compounds with KCNQ2 enhance. CHO-KCNQ2 cells, FluxOR thallium flux fluorescence. potentiation, less the hit threshold, % at 10 µM. actives 68% (n = 1,200). AID 2287;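 active = fluorescence ratio rising 3 SD or more over the vehicle control mean in both replicates, plus primary screen hit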;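 also: peak minus minimum thallium fluorescence divided by baseline after K/Tl stimulus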
Kir21 spec: mouse Kir2.1 off-target activity of KCNQ2 potentiators; activity over 3SD threshold, % at 10 µM; AID 2345; shares compounds with KCNQ2 enhance; HEK293 Kir2.1, FluxOR thallium flux fluorescence; actives 2% (n = 1,200);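 active = fluorescence ratio rise of at least 3 SD above the vehicle-control mean, seen in both replicates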
KCNQ2 W236L MoA: rat KCNQ2 W236L mutant potentiation by KCNQ2 potentiators. shares compounds with KCNQ2 enhance. CHO KCNQ2-W236L, automated patch clamp current. current increase over 3SD of negative controls (%), stronger effect = higher value, % at 25 µM. actives 10% (n = 940). AID 2558;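 active = current increase at least 3 SD of the untreated controls above them in both duplicate recordings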
Target sequence (O88943 whole entry W236L, looked up): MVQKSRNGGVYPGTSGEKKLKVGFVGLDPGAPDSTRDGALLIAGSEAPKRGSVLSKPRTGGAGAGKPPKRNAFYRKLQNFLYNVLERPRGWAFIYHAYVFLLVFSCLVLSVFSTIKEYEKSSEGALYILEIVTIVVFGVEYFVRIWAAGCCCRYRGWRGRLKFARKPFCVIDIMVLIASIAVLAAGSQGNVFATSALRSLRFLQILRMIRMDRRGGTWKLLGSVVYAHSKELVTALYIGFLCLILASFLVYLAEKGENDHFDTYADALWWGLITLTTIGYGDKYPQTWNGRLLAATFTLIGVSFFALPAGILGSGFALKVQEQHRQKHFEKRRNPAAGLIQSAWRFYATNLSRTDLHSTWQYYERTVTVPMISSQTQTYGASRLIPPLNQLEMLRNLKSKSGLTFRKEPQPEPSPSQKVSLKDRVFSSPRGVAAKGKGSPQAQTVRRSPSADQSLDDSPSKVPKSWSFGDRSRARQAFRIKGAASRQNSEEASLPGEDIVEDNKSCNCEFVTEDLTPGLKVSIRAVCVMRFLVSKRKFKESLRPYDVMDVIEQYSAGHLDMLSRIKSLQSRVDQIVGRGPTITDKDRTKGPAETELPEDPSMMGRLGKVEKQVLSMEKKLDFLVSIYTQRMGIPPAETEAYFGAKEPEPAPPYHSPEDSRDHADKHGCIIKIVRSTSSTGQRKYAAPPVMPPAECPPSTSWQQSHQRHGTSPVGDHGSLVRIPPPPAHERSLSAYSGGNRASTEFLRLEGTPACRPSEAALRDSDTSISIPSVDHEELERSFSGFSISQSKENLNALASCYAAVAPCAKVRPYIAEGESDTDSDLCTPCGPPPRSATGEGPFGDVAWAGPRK
Each line names hits and unclear results; the compound was inactive in the other large screens (follow-up assays come after a bar, where shown). Most compounds without a hit are left out; they make up all but 1.6% or so of the library.

S=C(NCc1cccnc1)Nc1ccc(Oc2ccccc2)cc1	none
Cc1cccc(Nc2nc(NCc3ccco3)c3ccccc3n2)c1	none (no result: KCNQ2 enhance) | Kir21 conf inh 62% | HEK293 ctr inactive
CC1=NN(c2ccc(Cl)c(C(=O)O)c2)C(=O)/C1=C\c1ccc(-c2ccc(C(=O)O)cc2)o1	none
S=c1nc(-c2ccccc2)[nH]c2ccc(Br)cc12	KCNQ2 enhance 29 | Kir21 conf inh inactive | HEK293 ctr inactive | CHO-K1 ctr inactive | KCNQ1 sel pot 21 | KCNQ2 pot confirm 66 | Kir21 spec inactive | KCNQ2 W236L MoA inactive
CCN1c2ccccc2-c2nc3ccccc3n2C1c1ccco1 (configuration not stated)	none (no result: KCNQ2 enhance) | Kir21 conf inh inactive | HEK293 ctr inactive
CCOc1ccc(N=C(/C(C(=O)C(=O)N2CCOCC2)=C(\O)c2ccccc2)c2ccccc2)cc1	none
COc1ccc(C[C@H]2CN3C(=NC[C@H]3Cc3ccccc3)N2CCNC(=O)c2ccc(C)c(Br)c2)cc1	none (no result: KCNQ2 enhance) | Kir21 conf inh 27.5% | HEK293 ctr inactive
N#C/C(=N\Nc1cccc(C(F)(F)F)c1)C(=O)c1csc(-c2cccnc2)n1	KCNQ2 enhance 6.4 | Kir21 conf inh inactive | HEK293 ctr 70% | CHO-K1 ctr 19 | KCNQ1 sel pot inactive | KCNQ2 pot confirm inactive | Kir21 spec inactive
FC(F)(F)c1n[nH]c(=S)n1/N=C/c1ccco1	none
Cc1cc(Cl)c(OCCCNC2CCCC2)c(Br)c1	none
C(=C/c1ccnc2nc(SC/C=C/c3ccccc3)nn12)/c1ccccc1	none
O=C(CSc1nnnn1-c1cccc2c1CCCC2)N1CCCCC1	KCNQ2 enhance 6.15 | Kir21 conf inh 70.5% | HEK293 ctr inactive | CHO-K1 ctr 69.0 | KCNQ1 sel pot inactive | KCNQ2 pot confirm inactive | Kir21 spec inactive
c1ccc(Cc2ccc(OCCCNC3CCCC3)cc2)cc1	none | Kir21 conf inh 44.5% | HEK293 ctr inactive
O=C(C1=C[C@H](C2CCCCC2)C[C@H](OCc2ccc(CO)cc2)O1)N1CCOCC1	none (no result: KCNQ2 enhance)
CCCOc1ccc(C(=O)CCN2CCCCC2)cc1	none (no result: KCNQ2 enhance)
Oc1ccc(Cc2ccc(Cl)cc2)c(O)c1	KCNQ2 enhance 5.6 | Kir21 conf inh inactive | HEK293 ctr inactive | CHO-K1 ctr 106 | KCNQ1 sel pot inactive | KCNQ2 pot confirm inactive | Kir21 spec inactive
CCOC(=O)CSc1nnc([C@H](Cc2ccccc2)NC(=O)OC(C)(C)C)o1	none (no result: KCNQ2 enhance)
O=S(=O)(Nc1ccccn1)c1cnc(Cl)c(Br)c1	none
COc1ccc(CCNC(=O)c2cc3c(C)nccc3[nH]c2=O)cc1OC	none
Oc1ccccc1CNCCCN1CCOCC1	none (no result: KCNQ2 enhance)
Oc1ccccc1C1=Nc2ccccc2N=C(c2cccs2)C1	none (no result: KCNQ2 enhance)
COC(=O)c1cnc(SCC(=O)c2ccccc2)n1C	none (no result: KCNQ2 enhance)
CCn1c(SCc2cccc(F)c2)nnc1-c1ccncc1	none
Cc1ccc(C(=O)NCCN2C3=NC[C@H](Cc4ccc(O)cc4)N3C[C@H]2Cc2ccc(O)cc2)cc1Br	none
CC1CCN(c2ccccc2NC(=S)NC(=O)c2ccco2)CC1	KCNQ2 enhance 5.9 | Kir21 conf inh inactive | HEK293 ctr inactive | CHO-K1 ctr inactive | KCNQ1 sel pot inactive | KCNQ2 pot confirm inactive | Kir21 spec inactive
Cc1ccc(S(=O)(=O)NCCc2cn3nc(C)c(C)nc3n2)cc1C	none (no result: KCNQ2 enhance)
CC(C)(C)c1ccc(N2C(=O)CSC2c2cccnc2)cc1 (configuration not stated)	none
O=C(Nc1nc(-c2ccccc2)c(-c2ccccc2)o1)c1ccc(F)cc1	none | Kir21 conf inh inactive | HEK293 ctr 150%
CSc1cccc(-n2ccc(=O)c(C)c2C)c1	none
O=C(CSc1nc(C(F)(F)F)cc(=O)[nH]1)N1CCC(Cc2ccccc2)CC1	none
Cc1c(C(=O)N2CCCCC2CCN2CCCC2=O)oc2c(F)cccc12 (configuration not stated)	none
COc1ccc(C2/C=C\CN(Cc3ccc(N(C)C)cc3)CC(=O)N2Cc2ccc(F)cc2)cc1 (configuration not stated)	none (no result: KCNQ2 enhance)
CCn1c(CNc2ccc(Cl)cc2)nnc1SCC(=O)OC1CCCCC1	none | Kir21 conf inh 71% | HEK293 ctr inactive
Cc1ccc(COCC(CC(C)C)N2CCN(C(=O)c3cccc(C(F)(F)F)c3)CCC2=O)cc1 (configuration not stated)	none (no result: KCNQ2 enhance)
CC1CCC(C(C)C)C(OC(=O)CSc2nccc(=O)[nH]2)C1 (configuration not stated)	none (no result: KCNQ2 enhance)
CC1CCN(C(=S)NC(=O)c2ccc(C(C)(C)C)cc2)CC1	KCNQ2 enhance 7.1 | CHO-K1 ctr inactive | KCNQ1 sel pot inactive | KCNQ2 pot confirm 5.8 | Kir21 spec inactive | KCNQ2 W236L MoA inactive
COC(=O)CSC1=NS(=O)(=O)c2ccccc21	KCNQ2 inh -7.9 | Kir21 conf inh 58% | HEK293 ctr inactive
CC(C)c1nc(SCC(=O)N2CCCc3ccccc32)c2c(=O)n(C)c(=O)n(C)c2n1	none
CC(C)C1CCN(C(=O)C2CCC(=O)N(CCc3ccc(Cl)cc3)C2)CC1 (configuration not stated)	none (no result: KCNQ2 enhance)
O=C(OCC(=O)N1CCN(C(=O)c2ccco2)CC1)c1ccccc1NCCO	none (no result: KCNQ2 enhance)
CS(=O)(=O)c1cnc(-c2ccccc2)nc1-c1ccccc1Cl	none (no result: KCNQ2 enhance)
CC(C)(C)c1ccccc1OCC(=O)Nc1ccccc1C(=O)NCc1cccnc1	none | Kir21 conf inh 77% | HEK293 ctr inactive
O=C1NC(c2ccccc2)=C(c2nc3ccccc3s2)C(c2ccc(F)cc2)N1 (configuration not stated)	KCNQ2 enhance 8.72 | Kir21 conf inh inactive | HEK293 ctr inactive | CHO-K1 ctr 74.1 | KCNQ1 sel pot inactive | KCNQ2 pot confirm 21.2 | Kir21 spec inactive | KCNQ2 W236L MoA 33.9%
Cc1ccc(C(C)C)c(OCC(O)CN(C)Cc2ccccc2)c1 (configuration not stated)	none (no result: KCNQ2 enhance) | Kir21 conf inh 20% | HEK293 ctr inactive
CCOc1cccc(SCc2noc(C(=O)NCC3CCCO3)c2C(=O)O)c1 (configuration not stated)	none
O=C1NC(c2ccccc2O)Nc2ccccc21 (configuration not stated)	none (no result: KCNQ2 enhance)
N/C(=N\OC(=O)c1cccc2ccccc12)c1ccncc1	none (no result: KCNQ2 enhance)
O=C(c1ccc(Cl)cc1)N1CCc2c([nH]c3ccccc23)C1C(F)(F)F (configuration not stated)	KCNQ2 enhance 7.95 | Kir21 conf inh inactive | HEK293 ctr inactive | CHO-K1 ctr 15.9 | KCNQ1 sel pot inactive | KCNQ2 pot confirm 2.7 | Kir21 spec inactive | KCNQ2 W236L MoA inactive
O=C(CN1CCCC1)Nc1ccc(-c2nc3cc(NC(=O)CN4CCCC4)ccc3o2)cc1	none

Compound activity: PubChem BioAssay, Johns Hopkins Ion Channel Center
